Rows were chosen to be rich in hits. Some 3.3% of all compounds tested hit in one or more screens of this group.
VACV mCherry inh: vaccinia inhibition (mCherry reporter). Potency, µM (titrated, usually from 36.5 µM), inactives show at the top dose activity change, negative = inhibition, actives largely listed as inhibitors. hit rate 0.63% among 310,000. Vaccinia virus mCherry reporter infection, fluorescence; calls by dose curve; tested in A549 cells; further: nearly all actives have a fitted effect of over 35% in size
Vaccinia Venus: vaccinia inhibition (Venus reporter). Vaccinia virus Venus reporter expression, fluorescence. Potency, µM (highest dose often 36.5 µM), inactives show at the top dose activity change, negative = inhibition, most hits filed as inhibitors. hit rate 0.46% among 330,000. AID 720580; calls by dose curve; tested in A549 cells; further: nearly all actives have a fitted effect of over 30% in size
HCV inh: blocks hepatitis C virus; Huh7.5.1 HCVcc-Cre infection, luciferase reporter, 44 h; Potency, µM (top dose mostly 41.8 µM), for inactives: at the highest dose activity change, negative = inhibition, hits mostly inhibitors; hit rate 3.4% among 340,000; active means well fitted inhibition curve with a large enough effect; inconclusive means small, poorly fitted or top-dose-only effect, or another doubt; inactive means no such curve, though single readings can be large or run the other way
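A cell-based infection assay in which seeded cells (1,000 per well) receive test compound after 4 h, are inoculated with HCVcc-Cre at approximately 0.5 moi, and are incubated 44 h before luminescence detection.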
Active calls of the source: *; i = inactive; ? = inconclusive; nt = no result shown; [ ] = dose if it differs, or a comment. On the % scale 0 is the no-effect control and ±100 the full control effect; potency means the concentration at half of the fitted maximal effect.

SMILES | VACV mCherry inh | Vaccinia Venus | HCV inh
O=C(Nc1ccccc1)[C@@H]1CCCN1S(=O)(=O)c1ccc(Cl)cc1 | i | -1% | -1%
COCC1CCCCN1C(=O)c1ccc2oc(CCc3ccccc3)nc2c1 (stereo not drawn) | -3% | -20% | nt
Cc1ccc2nc(-c3cccc(S(=O)(=O)N4CC(C)OC(C)C4)c3)cn2c1 (stereo not drawn) | -2%[7.34 µM] | -25%[7.34 µM] | ?
CCN(CC)c1ccc(NC(=O)c2ccc3c(c2)OCO3)c(C)c1 | ? | -13% | 11µM*
O=C(Nc1cccc(S(=O)(=O)N2CCCCC2)c1)[C@@H]1CCCN1S(=O)(=O)c1ccccc1C(F)(F)F | nt | nt | 14µM*
O=C(CNC(=O)c1ccccc1F)N/N=C/c1cc(Br)ccc1OC(=O)/C=C/c1ccco1 | ? | -25% | 6.3µM*
O=C(COc1ccc(F)cc1Cl)Nc1cccc(S(=O)(=O)N2CCCC2)c1 | nt | nt | 10µM*
CCOc1ccc(CNC(=O)c2ccc(CSc3nc4ccncc4n3Cc3ccc(F)cc3)cc2)cc1 | -29% | -28% | nt
Nc1nc(SCc2ccccc2)c2ncn(C3OC(CO)C(O)C3O)c2n1 (stereo not drawn) | -15% | -4% | 13%
Nc1ccc2ccc3cccc[n+]3c2c1 | 3% | 18% | 7.1µM*
CC(=O)Nc1ccc(Nc2nc(C)c([N+](=O)[O-])c(Nc3ccccc3)n2)cc1 | -21% | ? | ?
OC[C@H]1O[C@@H](n2cnc3c(NC4CCCC4)ncnc32)[C@H](O)[C@@H]1O | -5% | -16% | 0%[8.37 µM]
CCCCCCn1c(=O)c(C(=O)Nc2nc(CC(=O)OCC)cs2)c(O)c2ccccc21 | i[7.34 µM] | 0%[7.34 µM] | ?
CC(=O)Nc1ccc(Nc2nc(C)c([N+](=O)[O-])c(N(C)c3ccccc3)n2)cc1 | -13% | -8% | 18µM*
CCOC(=O)Cc1csc(NC(=O)c2ccc(NC(C)=O)cc2)n1 | nt | -3% | -6%
O=C(NCc1nnc2n1CCN(Cc1ccc(C(F)(F)F)cc1)CC2)c1ccccn1 | -5% | 4% | nt
O=C(Nc1ccc(Cl)cc1)C1CCCCN1S(=O)(=O)c1ccccc1 (stereo not drawn) | ? | 10µM* | ?
CCn1c(SCC(=O)Nc2ccccc2)nc2c(c1=O)SCC2 | 13% | -5% | nt
Cc1cc(C(=O)CSc2nnc(-c3ccccc3)n2Cc2ccc3c(c2)OCO3)c(C)n1C | nt | nt | -6%
Nc1nc(F)nc2c1ncn2[C@@H]1O[C@H](CO)[C@@H](O)[C@@H]1O | 3.2µM* | 7.1µM* | 3%
Cc1cnc(SCc2cnc(C)nc2N)nc1 | -3% | -8% | -3%
CCn1cc(S(=O)(=O)c2ccc(Cl)cc2)c(=O)c2cc(F)c(N3CCOCC3)cc21 | -4% | -10% | nt
CC(=O)c1cccc(NC(=O)C2CCCN2S(=O)(=O)c2ccccc2C(F)(F)F)c1 (stereo not drawn) | -11% | -8% | nt
CCOC(=O)N1CCN(CC(O)COC(CC)c2ccccc2)CC1 (stereo not drawn) | nt | 9% | 19%
CC(=O)c1ccc(N2CCN(C(=O)c3ccc(Cn4c(=O)[nH]c5ccccc5c4=O)cc3)CC2)cc1 | -17% | -13% | nt
SMILES | VACV mCherry inh | Vaccinia Venus | HCV inh
Cc1ccc2c(CN3CCN(Cc4ccc5c(c4)OCO5)CC3)cc(=O)oc2c1C | -8% | -6% | ?
O=S(=O)(c1ccccc1F)N1CCN(c2nc(-c3cccs3)nc3ccccc23)CC1 | -6% | -18% | nt
Nc1nc2c(ncn2[C@H]2C[C@H](O)[C@@H](CO)O2)c(=O)[nH]1 | ? | ? | -7%
CCC(=O)Nc1ccc(Nc2nc(C)c([N+](=O)[O-])c(Nc3ccc(NC(=O)CC)cc3)n2)cc1 | -17% | -21% | 10µM*
COc1ccccc1C(=O)O[C@H]1[C@H](Cc2ccccc2)NS(=O)(=O)[C@H]2C[C@@H]3C=C[C@]12O3 | i | -12% | 8%
C=CCc1ccccc1OCC(O)CN1CCN(CCN2C(=O)c3cccc4cccc(c34)C2=O)CC1 (stereo not drawn) | ? | ? | 14µM*
O=C1CC(CC(=O)N2CC3CCCC2C3)(c2cccc(F)c2)C(=O)N1Cc1cccnc1 (stereo not drawn) | -9% | -1% | nt
O=C(COC(=O)Cc1ccccc1F)NC(=O)NC1CCCC1 | nt | nt | 7%
O=C(CNc1cccc(S(=O)(=O)N2CCCCC2)c1)Nc1ccc(C(F)(F)F)cc1 | -23% | ? | nt
O=C(Cn1c(=O)n(-c2ccc(F)cc2)c(=O)c2sc3ccccc3c21)N1CCCC1 | 7% | 8% | nt
Cc1ccc(S(=O)(=O)N2CCCc3cc(NC(=O)c4ccccc4Cl)ccc32)cc1 | -8% | -7% | nt
Cc1ccc(S(=O)(=O)N2CCCCC2)cc1NC(=O)Cn1ccsc1=N | -10% | -19% | 5%
O=C(c1ccc(Cn2c(=O)[nH]c3ccccc3c2=O)cc1)N1CCN(c2ccc(Cl)cc2)CC1 | nt | nt | 11µM*
COc1cccc(C(=O)NC(c2ccc(Cl)cc2)c2cc(Cl)c3cccnc3c2O)c1 (stereo not drawn) | 10µM* | ? | nt
COc1cc(CN2CCOc3ccc(C(O)c4cccnc4)cc3C2)cc(OC)c1 (stereo not drawn) | -10% | 5% | nt
CN1C(=O)C2(NCCc3c2[nH]c2ccccc32)c2ccccc21 (stereo not drawn) | nt | -3% | 4%
CSc1nnc(CNC(=O)c2cccc3ccccc23)n1-c1ccccc1C | -6% | 1% | nt
c1csc(-c2cn3ccc4ccccc4c3n2)c1 | ? | -12% | -29%
CCOc1ccc(CN(C)CC(O)COC(c2ccc(OC)cc2)c2ccc(OC)cc2)cc1 (stereo not drawn) | -29% | -21% | 11µM*
COc1ccc(Nc2nc(N(C)c3ccccc3)nc(N)c2[N+](=O)[O-])cc1 | -16% | -4% | ?
CCOC(=O)Cc1csc(NC(=O)C(NC(=O)C2CCCCC2)C(C)C)n1 (stereo not drawn) | -13% | 2% | -19%
Cc1ccsc1CCN1C(=O)N(c2ccccc2)C(=O)C1CC(=O)Nc1ccc(Cl)cc1 (stereo not drawn) | -9% | -17% | nt
CCC(=O)N1c2ccccc2CC1C(=O)NCCc1ccc(SC)cc1 (stereo not drawn) | -3% | 4% | nt
CCOC(=O)CC1CCCCN1C(=O)c1ccc2oc(CCc3ccccc3)nc2c1 (stereo not drawn) | nt | nt | 10µM*
O=C(c1ccc(-c2ccccc2)cc1)N1CCN(c2nc3ccccc3o2)CC1 | i | -4% | 20%
SMILES | VACV mCherry inh | Vaccinia Venus | HCV inh
Cc1ccc(-c2nc3ccccc3[nH]2)cc1NC(=O)c1ccc2c(c1)OCO2 | -23% | -19% | 11µM*
CCc1ccccc1N(C)C | -8% | -4% | nt
CC1=CC(C)(C)N2C(=O)C3(NCCc4c3[nH]c3ccccc43)c3cc(C)cc1c32 (stereo not drawn) | ? | -4% | 7.9µM*
O=C(COc1ccccc1Cl)Nc1cccc(S(=O)(=O)N2CCCC2)c1 | nt | nt | 10µM*
COc1ccccc1OCC(=O)NNC(=O)c1ccc2c(=O)n3c(nc2c1)CCC3 | i | -10% | nt
CCN(CC)CC(=O)c1c(C)n(C)c2ccc(OC)cc12 | -5% | -12% | nt
CCOC(=O)[C@]12CCC=C1N(Cc1ccc(Cl)cc1Cl)C(=O)[C@H](CC(=O)N1CCN(C(=O)c3ccco3)CC1)C2 | -23% | -8% | nt
OC[C@H]1O[C@@H](n2cnc3c(NCc4ccco4)ncnc32)[C@H](O)[C@@H]1O | 10µM* | ? | 18µM*
O=C(CNc1cccc(S(=O)(=O)N2CCCC2)c1)Nc1ccc(C(F)(F)F)cc1 | ? | -29% | 10µM*

Screening data: PubChem, National Center for Advancing Translational Sciences (NCATS)
